Inconclusive results are not listed. Entries that show only a call come without a potency. Activity calls are given as the source filed them. Unless noted, calls follow the shape of the dose curve; as a rule, active = well fitted curve in the direction sought with a large enough effect in the repeat runs; inconclusive = weak or mixed curves; inactive = no such curve, though single readings can be large; an effect the other way counts as inactive or inconclusive.
Columns and labels:
[1] = Primary qHTS for small molecule stabilizers of the endoplasmic reticulum resident proteome: Secreted ER Calcium Modulated Protein (SERCaMP) assay (AID 1508630; active = well fitted curve in the direction sought with a large enough effect; an effect the other way counts as inactive or inconclusive); conditions: SH-SY5Y GLuc-SERCaMP (Gaussia luciferase released on ER calcium loss) secretion, thapsigargin, luminescence; series mostly up to 38.4 µM
In short: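 The SH-SY5Y reporter protocol was run at 3 concentrations up to 38.3 uM (primary) or 11 concentrations (follow-up): 16 h compound, 100 nM thapsigargin for 4 h, then extracellular luciferase luminescence.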

Papain (Carica papaya) = Papain (Carica papaya) (UniProt P00784); assay: Primary qHTS assay for inhibitors of the protease papain (AID 1645873; active = well fitted curve in the direction sought with a large enough effect; an effect the other way counts as inactive or inconclusive;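 also: papain turnover of Z-FR-AMC read as the AMC fluorescence gain over 10 min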); conditions: papain Z-FR-AMC cleavage, AMC fluorescence; series mostly up to 49.8 µM
Papain (Carica papaya), sequence (P00784 whole entry, looked up): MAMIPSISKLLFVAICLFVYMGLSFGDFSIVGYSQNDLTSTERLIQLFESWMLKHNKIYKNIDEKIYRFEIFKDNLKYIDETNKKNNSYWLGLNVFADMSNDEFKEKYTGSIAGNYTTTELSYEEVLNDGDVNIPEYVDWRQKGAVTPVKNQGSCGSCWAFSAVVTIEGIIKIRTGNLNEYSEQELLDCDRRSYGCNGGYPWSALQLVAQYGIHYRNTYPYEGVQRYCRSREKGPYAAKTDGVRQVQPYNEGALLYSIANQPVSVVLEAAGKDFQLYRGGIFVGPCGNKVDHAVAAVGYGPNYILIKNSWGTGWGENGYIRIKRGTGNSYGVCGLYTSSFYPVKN

[2] = target: Cytochrome P450 2D6 (Homo sapiens) (UniProt P10635); assay: Cytochrome P450 family 2 subfamily D member 6 (CYP2D6) small molecule antagonists: luciferase biochemical (cell-free) qHTS assay (AID 1645840); conditions: P450-Glo CYP2D6 enzyme, luciferin luminescence, 1 h; series mostly up to 57.4 µM; also: nearly all actives have a fitted effect of over 55% in size; also: potency is read from the fitted curve at half-maximal effect
Cytochrome P450 2D6 (Homo sapiens), sequence (P10635 whole entry, looked up): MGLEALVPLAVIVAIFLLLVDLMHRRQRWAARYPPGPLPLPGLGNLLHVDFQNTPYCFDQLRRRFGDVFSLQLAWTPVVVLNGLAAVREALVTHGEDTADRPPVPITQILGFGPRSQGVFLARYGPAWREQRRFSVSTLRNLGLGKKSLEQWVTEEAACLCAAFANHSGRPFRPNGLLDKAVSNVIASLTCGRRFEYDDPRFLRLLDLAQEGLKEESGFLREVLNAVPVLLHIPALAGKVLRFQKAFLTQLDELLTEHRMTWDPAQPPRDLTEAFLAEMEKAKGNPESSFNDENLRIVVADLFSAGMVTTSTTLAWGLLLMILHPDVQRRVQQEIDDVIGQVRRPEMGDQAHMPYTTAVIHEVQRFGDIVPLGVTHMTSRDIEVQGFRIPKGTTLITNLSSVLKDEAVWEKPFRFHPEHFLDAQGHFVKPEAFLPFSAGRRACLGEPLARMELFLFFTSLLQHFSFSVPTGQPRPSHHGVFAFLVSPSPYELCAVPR
In short: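 P450-Glo CYP2D6 system: proluciferin substrate converted by enzyme to luciferin, read by luminescence proportional to activity. Enzyme-substrate mix with compound 10 min at room temperature, then NADPH regeneration 1 h before detection reagent.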

[3] = target: Cytochrome P450 2C9 (Homo sapiens) (UniProt P11712); assay: Cytochrome P450 family 2 subfamily C member 9 (CYP2C9) small molecule antagonists: luciferase biochemical (cell-free) qHTS assay (AID 1645842); conditions: P450-Glo CYP2C9 enzyme assay, luciferin luminescence; series mostly up to 57.4 µM; also: nearly all actives have a fitted effect of over 55% in size; also: potency is read from the fitted curve at half-maximal effect
Cytochrome P450 2C9 (Homo sapiens), sequence (P11712 whole entry, looked up): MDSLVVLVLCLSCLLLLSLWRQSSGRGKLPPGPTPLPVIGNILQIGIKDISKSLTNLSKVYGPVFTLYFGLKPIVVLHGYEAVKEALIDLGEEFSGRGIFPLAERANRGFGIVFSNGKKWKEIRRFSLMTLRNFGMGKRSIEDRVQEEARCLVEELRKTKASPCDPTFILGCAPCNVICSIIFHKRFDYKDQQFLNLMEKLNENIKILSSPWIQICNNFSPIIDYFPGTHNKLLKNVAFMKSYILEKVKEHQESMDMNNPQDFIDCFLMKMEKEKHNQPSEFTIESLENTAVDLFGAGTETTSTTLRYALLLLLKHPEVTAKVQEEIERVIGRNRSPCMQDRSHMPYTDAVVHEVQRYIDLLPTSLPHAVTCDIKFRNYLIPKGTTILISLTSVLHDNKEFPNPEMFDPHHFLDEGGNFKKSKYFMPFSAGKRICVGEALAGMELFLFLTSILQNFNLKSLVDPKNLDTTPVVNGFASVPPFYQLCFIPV
In short: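 P450-Glo CYP2C9 system: proluciferin substrate with enzyme in mix containing 0.4% BSA, 10 min at room temperature, then NADPH regeneration solution added and incubated 1 h at 37C. Detection reagent stopped reaction; luminescence read after 20 min as RLU.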

| SMILES | Potency [1] | outcome (Papain (Carica papaya)) | Potency [2] | Potency [3] |
| --- | --- | --- | --- | --- |
| COc1ccccc1N1CCN(CCN2C(=O)CC3(CCCC3)CC2=O)CC1 | inactive | inactive | – | – |
| C[C@H](CN1CCCC1)C(=O)c1ccc(C(F)(F)F)cc1 | inactive | – | 2.19 µM (active) | inactive |
| NC(N)=NCCCCN=C(N)N | inactive | inactive | – | – |
| CN1CCN(N)CC1 | inactive | – | inactive | inactive |
| C[N+](C)(C)CCO | inactive | inactive | – | – |
| COC(=O)C1=C(C)NC(COC(N)=O)=C(C(=O)OC(C)C)C1c1cccc(Cl)c1Cl (stereo not given) | inactive | – | 19.5 µM (active) | 4.36 µM (active) |
| CCCCCOc1ccccc1/C(=C\SC)n1ccnc1 | inactive | – | 0.977 µM (active) | 3.89 µM (active) |
| CCC(CN)=C(c1ccccc1)c1ccccc1 | inactive | – | 3.63 µM (active) | 11.5 µM (active) |
| CCOC(=O)C1=C(C)NC(C)=C(C(=O)OCC)C1c1ccccc1/C=C/C(=O)OC(C)(C)C | inactive | – | – | 0.49 µM (active) |
| CCCCC(CC)COC(=O)c1ccccc1C(=O)O (stereo not given) | inactive | – | – | 6.26 µM (active) |
| N[C@@H](Cn1ccc(=O)c(O)c1)C(=O)O | inactive | inactive | – | – |
| CN1CC[C@H](c2c(O)cc(O)c3c(=O)cc(-c4ccccc4Cl)oc23)[C@H](O)C1 | inactive | – | 12.3 µM (active) | inactive |
| Cc1nc(N)nc(N)c1-c1ccc(Cl)c(Cl)c1 | inactive | – | 0.871 µM (active) | inactive |
| O=C(Nc1ccc(S(=O)(=O)N2CCOCC2)cc1)c1cc(Cl)ccc1NS(=O)(=O)c1ccc(Cl)s1 | inactive | – | 15.5 µM (active) | 0.0436 µM (active) |
| C=CC[N+]1([C@H]2C[C@H]3[C@@H]4CC[C@H]5C[C@H](OC(C)=O)[C@@H](N6CCCCC6)C[C@]5(C)[C@H]4CC[C@]3(C)[C@H]2OC(=O)CC)CCCCC1 | inactive | – | – | inactive |
| CCCCN(CCCC)C(C(N)=O)c1ccc(OC)cc1 (stereo not given) | inactive | – | 0.776 µM (active) | inactive |
| COc1ccc(-n2nc(CCC(=O)N(C)O)cc2-c2ccc(Cl)cc2)cc1 | inactive | – | 4.9 µM (active) | 2.75 µM (active) |
| CCCCCOc1ccc(C2SC(=O)NC2=O)cc1OCC (stereo not given) | inactive | – | inactive | 7.76 µM (active) |

| SMILES | Potency [1] | outcome (Papain (Carica papaya)) | Potency [2] | Potency [3] |
| --- | --- | --- | --- | --- |
| Cc1cc(O)c2c(O)c3c(O)cccc3cc2c1 | inactive | – | inactive | 3.09 µM (active) |
| CCCCCN(CCCOC)C(=O)C(CCC(=O)O)NC(=O)c1ccc(Cl)c(Cl)c1 (stereo not given) | inactive | – | inactive | 19.5 µM (active) |
| CNC(=O)c1cnn(-c2nc(N)c3ncn([C@@H]4O[C@H](CO)[C@@H](O)[C@H]4O)c3n2)c1 | inactive | – | inactive | inactive |
| COc1ccc(OC(=O)N(CC(=O)O)Cc2ccc(OCCc3nc(-c4ccccc4)oc3C)cc2)cc1 | inactive | – | – | 17.4 µM (active) |
| CCOC(=O)C(=O)CCCCCCl | inactive | – | – | 24.2 µM (active) |
| C#CC(C)(CC)OC(=O)c1ccccc1C(=O)O (stereo not given) | inactive | – | inactive | inactive |
| CCCCCCCCCCCC[N+](C)(C)Cc1ccccc1 | inactive | – | 0.195 µM (active) | 15.5 µM (active) |
| CCC(=O)O[C@]1(C(=O)COC)[C@@H](C)C[C@H]2[C@@H]3CCC4=CC(=O)C=C[C@]4(C)C3(F)[C@@H](O)C[C@@]21C (stereo not given in full) | inactive | – | – | 24.5 µM (active) |
| CC1CCCCN1CCCOC(=O)c1ccc(OC2CCCCC2)cc1 (stereo not given) | inactive | – | 11 µM (active) | inactive |
| O=C(Nc1ccc(Cl)cc1)Nc1ccc(Cl)c(C(F)(F)F)c1 | inactive | – | 13.8 µM (active) | 11 µM (active) |
| CC(NCCC(c1ccccc1)c1ccccc1)c1ccccc1 (stereo not given) | inactive | – | 0.0871 µM (active) | 13.8 µM (active) |
| O=C1NC(=O)/C(=C/c2ccc3c(c2)OC(F)(F)O3)S1 | inactive | inactive | – | – |
| COc1cc2c(cc1OC)C(=O)CC2 | inactive | – | inactive | inactive |
| CC(C)=CCNc1ncnc2c1ncn2[C@@H]1O[C@H](CO)[C@@H](O)[C@H]1O | inactive | – | inactive | inactive |
| Cc1ccc(/C=N/n2c(-c3ccccc3)csc2=S)cc1 | inactive | – | inactive | 4.36 µM (active) |
| O=C(CS(=O)Cc1ccco1)NC/C=C\COc1cc(CN2CCCCC2)ccn1 (stereo not given) | inactive | – | – | inactive |
| Cn1cnc2c(NCc3ccccc3)nc(NCCO)nc21 | inactive | inactive | – | – |
| C[C@@H]1CCC[C@H](C)N1CCCC(O)(c1ccccc1)c1ccccn1 (stereo not given in full) | inactive | – | 0.871 µM (active) | inactive |
